Results: PubChem BioAssay (EPA / NIEHS)
The source made the active and inactive calls. The calls were made as follows: active = hit-call score of the fitted dose curve at least 0.9, where 1 is the maximum; inactive = score below 0.9.

Assays:
Settings in all cases: mRNA level, 48 h; actives raise or lower the signal
[1] = read-out: CYP2C8 (gene 1558); assay: LTEA_HepaRG_CYP2C8: Life Technologies and Expression Analysis (LTEA) Assay for CYP2C8 using HepaRG (AID 2283483)
In short: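 Differentiated HepaRG cells in serum-free induction medium exposed 48 h in duplicate to 8 half-log concentrations from 100 uM in 0.5% DMSO. CYP2C8 mRNA by qRT-PCR normalized to ACTB, GAPDH, POLR2A; bidirectional fit versus DMSO.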

[2] = read-out: CYP2C9 (gene 1559); assay: LTEA_HepaRG_CYP2C9: Life Technologies and Expression Analysis (LTEA) Assay for CYP2C9 using HepaRG (AID 2283484)
In short: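 Differentiated human HepaRG cells in serum-free induction medium were exposed 48 h to chemicals in 8-point half-log series from 100 uM (0.5% DMSO), in duplicate. CYP2C9 mRNA was measured by qRT-PCR, normalized to ACTB/GAPDH/POLR2A, with bidirectional fitting versus DMSO.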

[3] = read-out: CYP2E1 (gene 1571); assay: LTEA_HepaRG_CYP2E1: Life Technologies and Expression Analysis (LTEA) Assay for CYP2E1 using HepaRG (AID 2283485)
In short: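 HepaRG cells in serum-free induction medium exposed 48 h to test chemicals, 8 half-log concentrations up to 100 uM in 0.5% DMSO, duplicate. CYP2E1 mRNA by qRT-PCR, normalized to ACTB, GAPDH, POLR2A; bidirectional fit versus DMSO.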

[4] = read-out: CYP4A11 (gene 1579); assay: LTEA_HepaRG_CYP4A11: Life Technologies and Expression Analysis (LTEA) Assay for CYP4A11 using HepaRG (AID 2283486)
In short: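 HepaRG, 48 h chem exposure, 8 conc (100 uM top, half-log), 0.5% DMSO vehicle; qRT-PCR readout, housekeeping-gene normalized; bidirectional curve fit vs DMSO baseline.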

[5] = read-out: Cytochrome P450 3A4 (Homo sapiens) (UniProt P08684); assay: LTEA_HepaRG_CYP3A4: Life Technologies and Expression Analysis (LTEA) Assay for CYP3A4 using HepaRG (AID 2283487)
In short: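 Differentiated HepaRG cells, plated 48 h, then dosed 48 h in serum-free induction medium with 0.5% DMSO, 8 half-log concentrations up to 100 uM, duplicate. CYP3A4 mRNA by qRT-PCR, normalized to ACTB/GAPDH/POLR2A; bidirectional fit versus DMSO.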

[6] = read-out: DNA damage-inducible transcript 3 (DDIT3), DDIT3 (gene 1649); assay: LTEA_HepaRG_DDIT3: Life Technologies and Expression Analysis (LTEA) Assay for DNA damage-inducible transcript 3 (DDIT3) using HepaRG (AID 2283488)
In short: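 Differentiated human HepaRG cells in serum-free induction medium were exposed in duplicate for 48 h to 8 concentrations (top 100 uM, half-log steps, 0.5% DMSO). DDIT3 mRNA measured by TaqMan qRT-PCR, normalized to ACTB/GAPDH/POLR2A; bidirectional fit versus DMSO.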

[7] = read-out: Pro-epidermal growth factor (Homo sapiens) (UniProt P01133); assay: LTEA_HepaRG_EGF: Life Technologies and Expression Analysis (LTEA) Assay for Epidermal growth factor (EGF) using HepaRG (AID 2283489)
In short: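 HepaRG, 48 h dosing, 100 uM top, half-log x8, 0.5% DMSO. Readout: TaqMan qRT-PCR (Fluidigm array), housekeeping-normalized. Gain or loss of signal fit vs DMSO.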

[8] = read-out: Early growth response protein 1 (EGR1) transcription factor, EGR1 (gene 1958); assay: LTEA_HepaRG_EGR1: Life Technologies and Expression Analysis (LTEA) Assay for Early growth response protein 1 (EGR1) transcription factor using HepaRG (AID 2283490)
In short: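 Differentiated HepaRG cells in serum-free induction medium exposed 48 hours, duplicate, to 8 half-log concentrations up to 100 uM in 0.5% DMSO. EGR1 mRNA measured by TaqMan qRT-PCR, normalized to ACTB, GAPDH, POLR2A; bidirectional fit versus DMSO.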

[9] = read-out: Ezrin (EZR), EZR (gene 7430); assay: LTEA_HepaRG_EZR: Life Technologies and Expression Analysis (LTEA) Assay for Ezrin (EZR) using HepaRG (AID 2283491)
In short: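 EZR transcript levels came from Fluidigm qRT-PCR and were normalized to three housekeeping genes after 48 h chemical exposure of HepaRG cells. Dosing used an 8-point half-log series with a 100 uM top concentration in 0.5% DMSO, tested in duplicate; both directions were fitted versus vehicle.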

[10] = read-out: Cytochrome P450 3A7 (Homo sapiens) (UniProt P24462); assay: LTEA_HepaRG_CYP3A7: Life Technologies and Expression Analysis (LTEA) Assay for CYP3A7 using HepaRG (AID 2283492)
In short: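 Human HepaRG liver cells, 48 h post-plating, switched to serum-free induction medium and exposed in duplicate for 48 h. Dosing: 100 uM top, half-log dilutions, 8 points, 0.5% DMSO vehicle. Read-out: CYP3A7 mRNA, gain or loss fitted against DMSO baseline.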

[11] = read-out: CYP3A5 (gene 1577); assay: LTEA_HepaRG_CYP3A5: Life Technologies and Expression Analysis (LTEA) Assay for CYP3A5 using HepaRG (AID 2283493)
In short: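 Differentiated HepaRG cells in serum-free induction medium were dosed 48 h with test chemicals (8-point half-log series, top 100 uM, 0.5% DMSO, duplicate). CYP3A5 mRNA measured by qRT-PCR, normalized to ACTB, GAPDH, POLR2A; bidirectional fit versus DMSO.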

[12] = read-out: Fatty Acid-Binding Protein 1 (FABP1), FABP1 (gene 2168); assay: LTEA_HepaRG_FABP1: Life Technologies and Expression Analysis (LTEA) Assay for Fatty Acid-Binding Protein 1 (FABP1) using HepaRG (AID 2283494)
In short: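 Differentiated human HepaRG cells exposed 48 h in serum-free induction medium to eight half-log concentrations up to 100 uM (0.5% DMSO), duplicate. FABP1 mRNA by qRT-PCR, normalised to ACTB, GAPDH, POLR2A; bidirectional fitting against DMSO.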

[13] = read-out: Cytochrome P450 4A22 (Homo sapiens) (UniProt Q5TCH4); assay: LTEA_HepaRG_CYP4A22: Life Technologies and Expression Analysis (LTEA) Assay for Cytochrome P450 4A22 (CYP4A22) using HepaRG (AID 2283495)
In short: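 Readout is CYP4A22 transcript induction or loss, quantified by qRT-PCR and normalized to ACTB, GAPDH and POLR2A. Human HepaRG cells receive test chemicals for 48 h at eight half-log concentrations from 100 uM in 0.5% DMSO.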

[14] = read-out: Cytochrome P450 7A1 (Homo sapiens) (UniProt P22680); assay: LTEA_HepaRG_CYP7A1: Life Technologies and Expression Analysis (LTEA) Assay for Cytochrome P450 7A1 (CYP7A1) using HepaRG (AID 2283496)
In short: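 Gene expression endpoint in human HepaRG liver cells treated for 48 h with test chemicals (up to 100 uM, 0.5% DMSO). Values come from bidirectional concentration-response fitting versus DMSO.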

[15] = read-out: Glutathione S-Transferase (GSTA2), GSTA2 (gene 2939); assay: LTEA_HepaRG_GSTA2: Life Technologies and Expression Analysis (LTEA) Assay for Glutathione S-Transferase (GSTA2) using HepaRG (AID 2283497)
In short: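 Differentiated human HepaRG cells were exposed in duplicate for 48 h in serum-free induction medium, 8 points from 100 uM top in half-log steps, 0.5% DMSO. GSTA2 mRNA was measured by TaqMan qRT-PCR, normalized to ACTB, GAPDH and POLR2A; bidirectional fit versus DMSO.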

[16] = read-out: Glutamate-cysteine ligase catalytic (GCLC), GCLC (gene 2729); assay: LTEA_HepaRG_GCLC: Life Technologies and Expression Analysis (LTEA) Assay for Glutamate-cysteine ligase catalytic (GCLC) using HepaRG (AID 2283498)
In short: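 Differentiated HepaRG cells exposed 48 h in serum-free induction medium, eight-point half-log series topping at 100 uM in 0.5% DMSO, duplicates. GCLC mRNA by qRT-PCR normalized to ACTB, GAPDH and POLR2A, fitted bidirectionally versus DMSO.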

[17] = read-out: growth arrest and DNA damage 45 (GADD45G), GADD45G (gene 10912); assay: LTEA_HepaRG_GADD45G: Life Technologies and Expression Analysis (LTEA) Assay for growth arrest and DNA damage 45 (GADD45G) using HepaRG (AID 2283499)
In short: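 Gain or loss of GADD45G mRNA, quantified by TaqMan qRT-PCR against three housekeeping genes, is fitted in both directions relative to 0.5% DMSO. Human HepaRG cultures receive test chemical for 48 h at up to 100 uM.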

[18] = read-out: Glutamate-cysteine ligase regulatory (GCLM), GCLM (gene 2730); assay: LTEA_HepaRG_GCLM: Life Technologies and Expression Analysis (LTEA) Assay for Glutamate-cysteine ligase regulatory (GCLM) using HepaRG (AID 2283500)
In short: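 Differentiated human HepaRG cells exposed 48 h in serum-free induction medium to 8-point half-log concentrations (top 100 uM, 0.5% DMSO), in duplicate. GCLM mRNA quantified by qRT-PCR, normalized to ACTB, GAPDH, POLR2A; bidirectional fitting versus DMSO.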

[19] = read-out: Glutathione S-transferase M3 (GSTM3), GSTM3 (gene 2947); assay: LTEA_HepaRG_GSTM3: Life Technologies and Expression Analysis (LTEA) Assay for Glutathione S-transferase M3 (GSTM3) using HepaRG (AID 2283501)
In short: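 HepaRG, plated 48 h, then serum-free induction medium; test chemical 48 h, duplicate; 100 uM top, half-log x8, 0.5% DMSO. Read-out: GSTM3 mRNA (TaqMan qRT-PCR, Fluidigm array). Bidirectional fit vs DMSO.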

[20] = read-out: Heat shock 70 kDa protein 1 (HSPA1A), gene 3303; assay: LTEA_HepaRG_HSPA1A: Life Technologies and Expression Analysis (LTEA) Assay for Heat shock 70 kDa protein 1 (HSPA1A) using HepaRG (AID 2283502)
In short: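 Differentiated human HepaRG cells in serum-free induction medium were exposed in duplicate for 48 h to eight concentrations (top 100 uM, half-log steps, 0.5% DMSO). HSPA1A mRNA was quantified by qRT-PCR, normalized to ACTB, GAPDH and POLR2A, and fitted bidirectionally against DMSO.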

Chain of Cytochrome P450 3A4 (Homo sapiens) (P08684 whole entry, looked up): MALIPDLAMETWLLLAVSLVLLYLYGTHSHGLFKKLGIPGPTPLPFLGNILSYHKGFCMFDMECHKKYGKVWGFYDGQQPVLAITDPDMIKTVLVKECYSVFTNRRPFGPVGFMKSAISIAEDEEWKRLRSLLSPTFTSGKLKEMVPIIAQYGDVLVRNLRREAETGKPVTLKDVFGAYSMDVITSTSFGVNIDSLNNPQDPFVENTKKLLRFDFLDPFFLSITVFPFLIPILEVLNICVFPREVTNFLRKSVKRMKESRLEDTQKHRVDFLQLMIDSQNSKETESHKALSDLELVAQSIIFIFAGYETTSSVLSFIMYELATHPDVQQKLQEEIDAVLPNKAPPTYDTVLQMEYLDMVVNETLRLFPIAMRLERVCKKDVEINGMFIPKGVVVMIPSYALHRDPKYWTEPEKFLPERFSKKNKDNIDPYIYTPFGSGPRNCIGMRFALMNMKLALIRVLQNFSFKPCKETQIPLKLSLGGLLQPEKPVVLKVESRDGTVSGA
Chain of Cytochrome P450 3A7 (Homo sapiens) (P24462 whole entry, looked up): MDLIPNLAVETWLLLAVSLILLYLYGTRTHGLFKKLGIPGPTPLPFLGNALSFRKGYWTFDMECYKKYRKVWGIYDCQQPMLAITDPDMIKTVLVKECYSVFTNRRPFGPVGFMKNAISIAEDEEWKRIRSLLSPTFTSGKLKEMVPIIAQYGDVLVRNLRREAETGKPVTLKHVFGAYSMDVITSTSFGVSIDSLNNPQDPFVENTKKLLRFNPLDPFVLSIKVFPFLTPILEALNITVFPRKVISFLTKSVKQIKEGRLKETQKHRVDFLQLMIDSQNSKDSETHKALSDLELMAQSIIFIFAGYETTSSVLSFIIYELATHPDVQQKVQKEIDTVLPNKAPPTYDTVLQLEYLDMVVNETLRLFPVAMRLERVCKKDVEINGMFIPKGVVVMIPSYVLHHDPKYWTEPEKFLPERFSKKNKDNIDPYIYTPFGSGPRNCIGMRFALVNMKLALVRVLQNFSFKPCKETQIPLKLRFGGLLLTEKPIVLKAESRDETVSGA

CCc1cccc(CC)c1N(COC)C(=O)CCl
outcome [1]: inactive
outcome [2]: inactive
outcome [3]: inactive
outcome [4]: inactive
outcome [5]: inactive
outcome [6]: inactive
outcome [7]: inactive
outcome [8]: inactive
outcome [9]: inactive
outcome [10]: inactive
outcome [11]: inactive
outcome [12]: inactive
outcome [13]: inactive
outcome [14]: inactive
outcome [15]: inactive
outcome [16]: inactive
outcome [17]: inactive
outcome [18]: inactive
outcome [19]: inactive
outcome [20]: inactive

CC(COc1ccc(Oc2ccccc2)cc1)Oc1ccccn1 (stereo not given)
outcome [1]: inactive
outcome [2]: inactive
AC50 [3]: 35.7 µM (active)
AC50 [4]: 12.5 µM (active)
AC50 [5]: 11.8 µM (active)
outcome [6]: inactive
AC50 [7]: 31.5 µM (active)
outcome [8]: inactive
outcome [9]: inactive
outcome [10]: inactive
outcome [12]: inactive
outcome [13]: inactive
AC50 [14]: 19.9 µM (active)
outcome [15]: inactive
outcome [17]: inactive
outcome [18]: inactive
outcome [19]: inactive
outcome [20]: inactive

COc1cccc(C(=O)NN(C(=O)c2cc(C)cc(C)c2)C(C)(C)C)c1C
AC50 [1]: 3.61 µM (active)
outcome [2]: inactive
AC50 [3]: 23.5 µM (active)
outcome [4]: inactive
AC50 [5]: 1.81 µM (active)
outcome [6]: inactive
outcome [7]: inactive
outcome [8]: inactive
outcome [9]: inactive
AC50 [10]: 5.42 µM (active)
outcome [12]: inactive
outcome [13]: inactive
AC50 [14]: 2.88 µM (active)
outcome [15]: inactive
outcome [17]: inactive
outcome [18]: inactive
outcome [19]: inactive
outcome [20]: inactive

COc1ccc(C(=CC(=O)N2CCOCC2)c2ccc(Cl)cc2)cc1OC
AC50 [1]: 10.4 µM (active)
outcome [2]: inactive
AC50 [3]: 15.3 µM (active)
AC50 [4]: 59 µM (active)
AC50 [5]: 9.63 µM (active)
outcome [6]: inactive
outcome [7]: inactive
outcome [8]: inactive
outcome [9]: inactive
outcome [10]: inactive
outcome [11]: inactive
outcome [12]: inactive
AC50 [13]: 50 µM (active)
outcome [14]: inactive
outcome [15]: inactive
outcome [16]: inactive
outcome [17]: inactive
outcome [18]: inactive
outcome [19]: inactive
outcome [20]: inactive

COP(=O)(OC)SCn1c(=O)oc2cc(Cl)cnc21
outcome [1]: inactive
AC50 [2]: 36.9 µM (active)
outcome [3]: inactive
AC50 [4]: 36.2 µM (active)
AC50 [5]: 37.3 µM (active)
outcome [6]: inactive
outcome [7]: inactive
outcome [8]: inactive
outcome [9]: inactive
AC50 [10]: 50 µM (active)
AC50 [11]: 37.8 µM (active)
outcome [12]: inactive
AC50 [13]: 46.7 µM (active)
outcome [14]: inactive
AC50 [15]: 65 µM (active)
outcome [16]: inactive
outcome [17]: inactive
outcome [18]: inactive
outcome [19]: inactive
outcome [20]: inactive

Cc1cc(C2CC2)nc(Nc2ccccc2)n1
outcome [1]: inactive
outcome [2]: inactive
outcome [3]: inactive
outcome [4]: inactive
outcome [5]: inactive
outcome [6]: inactive
outcome [7]: inactive
outcome [8]: inactive
outcome [9]: inactive
outcome [10]: inactive
outcome [11]: inactive
outcome [12]: inactive
outcome [13]: inactive
outcome [14]: inactive
outcome [15]: inactive
outcome [16]: inactive
AC50 [17]: 29.7 µM (active)
outcome [18]: inactive
outcome [20]: inactive
